# According to ChEMBL document CHEMBL3988442, “University of Dundee, Small-Polar-MMV Screening Library” (2021):
# Hit rate of the full screen: of about 66,000 compounds, about 960 (1.5%) showed an effect of 50% or more. The sample as a whole holds a higher share of strong results than the screen did.
# Tested on: Trypanosoma brucei
# Test: Trypanosoma brucei 72 hour study
# Format: functional, organism-based
# Parameters: scale not given: in the data most compounds retested in dose-response had high values
structure (smiles),measurement,setting,value
COc1cc(CNCC2CN(C3CC3)CCO2)cc(OC)c1.Cl (stereo unspecified),Percent Effect,"30 µM, 30.03 µM",10.22%
CC(C)CN1CCN(C(=O)c2ccncc2F)Cc2cccnc21.O=C(O)C(F)(F)F.O=C(O)C(F)(F)F,Percent Effect,"30 µM, 30.03 µM",-15.43%
NC1C=C(C(F)(F)F)NC=C1c1ccc(Cl)cc1 (stereo unspecified),Percent Effect,"30.3 µM, […]",-11.05%
COc1ccccc1N1CCC(CNCc2ccc(C#N)cc2)C1 (stereo unspecified),Percent Effect,"30.3 µM, […]",92.2%
same,Percent Effect,"10 mM, 10 mM as filed; unlikely as a test dose",66.86%
COc1ccccc1N1CCC(CNCc2cccc(O)c2)C1 (stereo unspecified),Percent Effect,"30 µM, 30.03 µM",-1.533%
COc1cccc(CNCC2CCN(CC(C)O)CC2)c1OC (stereo unspecified),Percent Effect,10 µM,-41.05%
COc1ccccc1N1CCC(CNCc2cccc(OC)c2OC)C1 (stereo unspecified),Percent Effect,"30 µM, 30.03 µM",106.6%
COc1cccc(N2CCC(CNC(=O)NCc3ccco3)C2)c1 (stereo unspecified),Percent Effect,"30 µM, 30.03 µM",0.1518%
COc1ccccc1N1CCC(CNCc2cccc(C#N)c2)C1 (stereo unspecified),Percent Effect,"30 µM, 30.03 µM",38.86%
COc1cccc(N2CCC(CNc3cc(C)nc4ncnn34)C2)c1 (stereo unspecified),Percent Effect,"30.3 µM, […]",-742.4%
COc1cccc(N2CCC(CNCc3cccc(C#N)c3)C2)c1 (stereo unspecified),Percent Effect,"30.3 µM, […]",77.75%
same,Percent Effect,"10 mM, 10 mM as filed; unlikely as a test dose",-19.99%
COc1ccc(CNCC2CCN(c3ccccc3OC)C2)cc1O (stereo unspecified),Percent Effect,"30.3 µM, […]",47.62%
same,Percent Effect,"10 mM, 10 mM as filed; unlikely as a test dose",-24.56%
CC(=O)N1CCC(Nc2cc(F)ccc2OCC2CCCO2)CC1 (stereo unspecified),Percent Effect,10 µM,-21.13%
COCC1CN(Cc2ccc(C)s2)Cc2nnn(C)c21.O=C(O)C(F)(F)F (stereo unspecified),Percent Effect,"30.3 µM, […]",-30.47%
O=C1C(NCc2nnc3n2CCCC3)CCN1c1ccccc1F (stereo unspecified),Percent Effect,10 µM,0.3109%
CN1[C@@H](C(=O)NCC2CC2)C[C@H]2CN(Cc3cccc(C#N)c3)C[C@H]21.O=C(O)C(F)(F)F.O=C(O)C(F)(F)F,Percent Effect,"30.3 µM, […]",-35.21%
CCN(C)c1ncnc2c1CCN(Cc1ccncc1)CC2.O=C(O)C(F)(F)F.O=C(O)C(F)(F)F.O=C(O)C(F)(F)F,Percent Effect,"30 µM, 30.03 µM",14.6%
CC1c2ncc(COc3cccnc3)n2CCN1Cc1ccco1 (stereo unspecified),Percent Effect,"30.3 µM, […]",-3.756%
CC(C)C1SCC(=O)Nc2c1cnn2-c1ccc(Cl)cc1 (stereo unspecified),Percent Effect,"30 µM, 30.03 µM",16.61%
CC(C)N(C)S(=O)(=O)c1ccc2c(c1)CCN(C(=O)c1cscn1)C2,Percent Effect,"30 µM, 30.03 µM",-38.59%
CN1CC[C@H](N(C)Cc2ccccc2)C[C@H](O)C1,Percent Effect,"30.3 µM, […]",-4.232%
CN1CC[C@H](N(Cc2ccccc2)CC2CC2)C[C@H](O)C1,Percent Effect,"30.3 µM, […]",2.753%
CN1CC[C@H](N(Cc2ccccc2)Cc2ccccc2)C[C@H](O)C1,Percent Effect,"30.3 µM, […]",67.88%
O=C(O)C(F)(F)F.O=C(c1ccsc1)N1CCO[C@@H]2CN(Cc3ccco3)CC[C@@H]2C1,Percent Effect,"30.3 µM, […]",-78.45%
CNC(=O)CN1CCOCC12CCN(CCc1ccccc1)CC2.O=C(O)C(F)(F)F.O=C(O)C(F)(F)F,Percent Effect,"30 µM, 30.03 µM",40.27%
CC(C)(C)C(NCC(=O)N1CCNC(=O)C1)c1ccccc1 (stereo unspecified),Percent Effect,"30 µM, 30.03 µM",-32.1%
CCc1nc(NS(=O)(=O)c2ccc(C)cc2Cl)no1,Percent Effect,"30 µM, 30.03 µM",33.48%
CCc1nc(NS(=O)(=O)c2ccc(F)cc2Cl)no1,Percent Effect,"30.3 µM, […]",-4.749%
CCc1nc(NS(=O)(=O)c2cc(C)c(F)cc2Cl)no1,Percent Effect,"30.3 µM, […]",54.01%
CN(C)C(=O)c1cnc2n1CCN(Cc1ccc3c(c1)OCO3)C2.O=C(O)C(F)(F)F,Percent Effect,"30.3 µM, […]",-102%
CC(O)CN1CCC(CNCc2ccccc2OC(F)(F)F)CC1 (stereo unspecified),Percent Effect,"30 µM, 30.03 µM",-22.34%
CC(O)CN1CCC(CNCc2cccc(Br)c2)CC1 (stereo unspecified),Percent Effect,"30 µM, 30.03 µM",-7.469%
CC(O)CN1CCC(CNCc2cccc(Cl)c2)CC1 (stereo unspecified),Percent Effect,"30.3 µM, […]",36.81%
CC(O)CN1CCC(CNCc2cccc(C(F)(F)F)c2)CC1 (stereo unspecified),Percent Effect,"30.3 µM, […]",86.87%
CC(O)CN1CCC(CNCc2cccc(OC(F)(F)F)c2)CC1 (stereo unspecified),Percent Effect,10 µM,16.76%
CC(O)CN1CCC(CNCc2ccc(OC(F)(F)F)cc2)CC1 (stereo unspecified),Percent Effect,10 µM,63.69%
CCNC(=O)[C@@H]1C[C@H](N)CN1Cc1ccc(-c2cc[nH]n2)o1,Percent Effect,"30.3 µM, […]",-17.36%
CN(C)C1COC2(CCN(Cc3nccs3)CC2)C1.O=C(O)C(F)(F)F.O=C(O)C(F)(F)F (stereo unspecified),Percent Effect,"30.3 µM, […]",-5.42%
Nc1cc(-c2c[nH]nc2C2CCN(C(=O)C3CCCC3)C2)ccn1 (stereo unspecified),Percent Effect,"30.3 µM, […]",38.23%
Cn1ncc(-c2cc(-c3cccc(O)c3)nc(N)c2C#N)c1C1CC1,Percent Effect,"30.3 µM, […]",47.44%
Cc1cc(C)n(-c2nc(C(=O)NCCN3CCC(C)CC3)cs2)n1,Percent Effect,"30.3 µM, […]",41.67%
CN1C[C@@H]2CC[C@H](CC1=O)N2C(=O)c1ccc(-c2ccccc2)[nH]c1=O,Percent Effect,"30.3 µM, […]",2.014%
CC(C)CS(=O)(=O)N1C[C@H]2C[C@H](C(=O)N3CCN(C)CC3)[C@@H](C1)O2.O=C(O)C(F)(F)F,Percent Effect,"30.3 µM, […]",-51.72%
Cl.Clc1ccc(-c2ccc(C3CNCCO3)nc2)cc1 (stereo unspecified),Percent Effect,"30.3 µM, […]",98.64%
CN(C)c1ccc(C(CNS(=O)(=O)c2cccs2)N2CCCC2)cc1 (stereo unspecified),Percent Effect,"30 µM, 30.03 µM",-11.49%
Fc1ccccc1CC1CCN(Cc2cscn2)CC1,Percent Effect,"30 µM, 30.03 µM",-2.509%
Cc1cccc(C2CCCN2Cc2nc(N)nc(N(C)C)n2)c1C (stereo unspecified),Percent Effect,"30 µM, 30.03 µM",100.5%
CN1CCN(Cc2cnc3n2CCN(Cc2cccnc2)CC3)CC1.O=C(O)C(F)(F)F.O=C(O)C(F)(F)F.O=C(O)C(F)(F)F,Percent Effect,"30.3 µM, […]",-39.08%
Nc1ncc(-c2ccc(Cl)cc2)c(C2CCCNC2)n1 (stereo unspecified),Percent Effect,"30.3 µM, […]",28.09%
CCC[C@@H]1CN(Cc2cc(C#N)n(C)c2C)C[C@H]1NS(C)(=O)=O,Percent Effect,"30 µM, 30.03 µM",0.9985%
O=C(CCN1CCc2ccccc21)N1C[C@@H](O)[C@H](N2CCCC2)C1,Percent Effect,"30.3 µM, […]",-36.76%
C/N=C1\c2cc3cc(OC)ccc3n2CCN1C.Cl,Percent Effect,"30 µM, 30.03 µM",-36.23%
CS(=O)(=O)c1ccc(-c2cnc(C3CCCN3)cn2)cc1.Cl (stereo unspecified),Percent Effect,"30.3 µM, […]",-27.05%
Cl.O=C1CC2(CCCNC2)C(=O)N1Cc1ccc(Cl)cc1 (stereo unspecified),Percent Effect,"30.3 µM, […]",7.931%
COC1COC2(CCN(C(=O)c3ccccc3F)CC2)C1 (stereo unspecified),Percent Effect,"30.3 µM, […]",-57.28%
COc1cccc(-c2noc(C3CCN(Cc4cn(C)nc4C)C3)n2)c1 (stereo unspecified),Percent Effect,"30 µM, 30.03 µM",63.09%
CN(C)C(=O)N1CCC2(CC1)CCN(Cc1ccccn1)C2=O.O=C(O)C(F)(F)F,Percent Effect,"30 µM, 30.03 µM",7.411%
COc1cccc(CNc2cc(CO)ccc2Cl)c1,Percent Effect,"30.3 µM, […]",-53.68%
Cn1cc(C(=O)N2C[C@H]3C[C@H](Oc4ccccc4)C[C@H]3C2)cn1,Percent Effect,"30.3 µM, […]",8.793%
Cc1ccc(CN(Cc2ccncc2)C2CC(C)(C)NC(C)(C)C2)o1.O=C(O)CC(O)(CC(=O)O)C(=O)O,Percent Effect,"30.3 µM, […]",-22.8%
O=C(Nc1nccs1)NC1CCN(Cc2ccccc2)C1 (stereo unspecified),Percent Effect,"30 µM, 30.03 µM",-14.85%
Nc1nccnc1C(=O)NC1CCN(Cc2ccccc2)C1 (stereo unspecified),Percent Effect,"30 µM, 30.03 µM",52.39%
Nc1nccnc1C(=O)NC1CCCN(Cc2c(F)cccc2F)C1 (stereo unspecified),Percent Effect,"30 µM, 30.03 µM",-36.01%
c1ccc(N2CCC(OCC3CCCCO3)CC2)nc1 (stereo unspecified),Percent Effect,"30.3 µM, […]",-91.25%
COc1cc(CNCCn2ccnc2)cc2c1OCO2.Cl,Percent Effect,"30.3 µM, […]",6.439%
COc1cc(CNCc2ccc(C(C)O)cc2)cc2c1OCO2 (stereo unspecified),Percent Effect,"30 µM, 30.03 µM",8.941%
COc1cc(CNCC(O)c2ccccc2)cc2c1OCO2.Cl (stereo unspecified),Percent Effect,"30.3 µM, […]",51.8%
Cc1cccc(COc2ccc(C(C)N)cc2)c1.Cl (stereo unspecified),Percent Effect,"30 µM, 30.03 µM",102.3%
Cc1cccc(COc2ccc(C(C)NS(N)(=O)=O)cc2)c1 (stereo unspecified),Percent Effect,"30 µM, 30.03 µM",4.364%
Cc1cccc(COc2ccc(C(C)NC(=O)CNC(N)=O)cc2)c1 (stereo unspecified),Percent Effect,"30 µM, 30.03 µM",6.871%
CN1CC[C@H]2OCC[C@@H](C(=O)NCc3ccco3)[C@@H]2C1.O=C(O)C(F)(F)F,Percent Effect,"30 µM, 30.03 µM",-30.69%
COc1ccnc(N2C[C@@H]3CC[C@H](C2)N(CC2CCC2)C3=O)n1,Percent Effect,"30 µM, 30.03 µM",0.242%
O=C(O)C(F)(F)F.O=C1CC[C@H]2[C@H](CCN2S(=O)(=O)C2CC2)N1CCN1CCCC1,Percent Effect,"30.3 µM, […]",-16.69%
COCC(=O)NCCn1ccc2c(OC)cccc21,Percent Effect,"30 µM, 30.03 µM",21.63%
COc1cccc2c1ccn2CCC(=O)NCCCC(=O)O,Percent Effect,"30 µM, 30.03 µM",53.78%
COc1cccc2c1ccn2CCNC(=O)CC(C)C,Percent Effect,"30 µM, 30.03 µM",-27.5%
CC(C)(C)c1ncc2c(n1)CN(C(=O)c1ccc(-c3nc[nH]n3)cc1)C2,Percent Effect,"30 µM, 30.03 µM",54.09%
CN(C)c1ccc(C(=O)N2Cc3cnc(C(C)(C)C)nc3C2)cc1,Percent Effect,"30 µM, 30.03 µM",-40.98%
CC(C)(C)c1ncc2c(n1)CN(C(=O)c1ccncc1)C2,Percent Effect,"30 µM, 30.03 µM",-0.7468%
O=C(C1CCOCC1)N1CCO[C@H]2[C@H](Oc3cccnc3)CC[C@@H]21.O=C(O)C(F)(F)F,Percent Effect,"30 µM, 30.03 µM",-14.62%
CCN(CC)C(=O)CN(C)C(=O)c1ccc(-c2ccsc2)nc1C,Percent Effect,"30 µM, 30.03 µM",-62.98%
COc1ccccc1CC(=O)N(C)Cc1cc(C)on1,Percent Effect,"30 µM, 30.03 µM",-10.42%
COc1ccccc1CC(C)CC(=O)N(C)Cc1cc(C)on1 (stereo unspecified),Percent Effect,"30 µM, 30.03 µM",72.44%
Cc1cc(CN(C)C(=O)CC(C)C)no1,Percent Effect,"30 µM, 30.03 µM",-35.18%
CCc1nccn1C1CCCN(C(=O)C2=NN(C)C(=O)CC2)C1 (stereo unspecified),Percent Effect,"30.3 µM, […]",-18.44%
COc1ccc(C(C)(C)C)cc1CN1CCn2c(CO)nnc2C1.O=C(O)CC(O)(CC(=O)O)C(=O)O,Percent Effect,"30.3 µM, […]",3.045%
CC(=O)N1CCN([C@@H]2CC[C@@H](NC(=O)c3ccc(C)nc3)[C@H]2O)CC1,Percent Effect,"30.3 µM, […]",-14.37%
CCN1CCN(c2ncc3c(n2)CN(c2cnn(CC)c2)C3=O)CC1,Percent Effect,"30.3 µM, […]",-16.78%
CCOc1cc(CNc2nnn(C)n2)ccc1OCc1ccc(Cl)cc1,Percent Effect,"30.3 µM, […]",13.85%
CN1[C@H]2CC[C@@H]1CN(C(=O)c1ccc(-c3ccccc3)[nH]1)CC2,Percent Effect,"30.3 µM, […]",99.15%
CO[C@H]1CN(C(=O)c2ccc(-c3ccccc3)[nH]2)CC[C@H]1N,Percent Effect,"30.3 µM, […]",21.81%
O=C(c1ccc(-c2ccccc2)[nH]c1=O)N1CCN(C2CC2)CC1,Percent Effect,"30 µM, 30.03 µM",-17.15%
CCOC(=O)CCn1cnc2onc(-c3ccc(OC)cc3)c2c1=O,Percent Effect,"30 µM, 30.03 µM",-27.94%
